TEAD-YAP block = TEAD-YAP interaction inhibition. HEK-TIYL cells, TEAD-Gal4/YAP UAS-luciferase luminescence. inhibition, % at 9.12 µM. 1.4% of 640,000 active; in the data active = inhibition above about 32%;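 note: 0% = median of test compound wells and 100% = reference inhibitor wells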
GPR151 ag = activates the human receptor GPR151; 1% of 650,000 active; Q8TDV0; AID 1508602; activation, % at 11.2 µM; PathHunter beta-arrestin GPR151 cells, luminescence; in the data active = activation above about 4.9%;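 note: 0% = median of compound wells and 100% = cells with positive control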
Target sequence (Q8TDV0 whole entry, looked up): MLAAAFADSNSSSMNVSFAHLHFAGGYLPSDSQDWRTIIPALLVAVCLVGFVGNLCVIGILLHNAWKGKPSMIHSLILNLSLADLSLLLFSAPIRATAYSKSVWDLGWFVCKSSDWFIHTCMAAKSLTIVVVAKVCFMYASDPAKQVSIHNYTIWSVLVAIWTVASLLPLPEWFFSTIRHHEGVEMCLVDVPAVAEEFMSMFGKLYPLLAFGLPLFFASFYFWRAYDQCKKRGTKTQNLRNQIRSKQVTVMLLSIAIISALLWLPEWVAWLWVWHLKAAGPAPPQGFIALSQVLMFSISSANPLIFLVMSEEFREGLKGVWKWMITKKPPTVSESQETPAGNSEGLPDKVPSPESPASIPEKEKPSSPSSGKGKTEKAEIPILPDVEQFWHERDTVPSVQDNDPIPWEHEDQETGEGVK
FBW7 act = activators of human E3 ligase FBW7 | Q969H0 | AlphaScreen FBW7–phospho-cyclin E peptide binding, activator screen | normalized activity (activation), % at 26.1 µM | 0.13% of 650,000 active | AID 1259310; in the data active = normalized activity above about 1.9%;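 note: purified mutant Fbw7 with reduced substrate affinity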
MITF inh = human MITF inhibition, primary screen. inhibition, % at 2.6 µM. 0.91% of 650,000 active. O75030. AlphaScreen MITF homodimerization, bead proximity signal; in the data active = inhibition above about 50%;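 note: 0% = vehicle wells with protein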
MITF inh conf = confirmation of human MITF inhibitors. shares compounds with MITF inh. AlphaScreen MITF homodimerization, biotin/His-MITF beads. inhibition, % at 2.6 µM. 16% of 4,700 active. AID 1259372;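 active = inhibition above a cutoff derived from the DMSO control wells, cut at about 28% in these data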;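 note: 0% = MITF dimer wells with DMSO only; inhibitors lower the bead chemiluminescence by keeping MITF from dimerizing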
AS interf DR = AlphaScreen optical interference, dose response counter-screen | shares compounds with MITF inh | AlphaScreen optical interference counterscreen, cell-free | IC50, µM | 6% of 480 active; call rule not given here
AlphaScreen intf2 = optically interferes with AlphaScreen signal. shares compounds with MITF inh. LysRS AlphaScreen counterscreen, signal interference, triplicate. inhibition, % at 2.6 µM. 7.6% of 4,700 active;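 active = inhibition above a cutoff derived from the DMSO control wells, cut at about 30% in these data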
Active calls of the source: *. This is a sample that favours compounds with a hit; in the whole collection about 3.4% have one here.

`Cc1cc(NC(=O)C(C)N2CCCC2)no1` (configuration not stated) gave TEAD-YAP block -4, GPR151 ag -1, FBW7 act 1 and MITF inh -18.
Cc1ccc(-c2nn(-c3ccccc3)cc2C2CC(c3ccc(F)cc3)=NN2c2ccccc2)o1 (configuration not stated) was read as TEAD-YAP block -13, GPR151 ag 2, FBW7 act 0 and MITF inh 3.
Screening CCn1c(CSc2nc3nc(C)cc(C)n3n2)nc2cc(S(=O)(=O)N(C)C)ccc21 returned TEAD-YAP block -5, GPR151 ag 0, FBW7 act 0 and MITF inh -4.
Screening O=C(c1ccc(-c2cnn(-c3ccc(Cl)cc3)c2)nc1)N1CCOCC1 returned TEAD-YAP block 10, GPR151 ag -2, FBW7 act 1, MITF inh 58*, MITF inh conf 9 and AlphaScreen intf2 16.
`Cc1cc(NC(=O)CCc2ccc(C)o2)no1` gave TEAD-YAP block 5, GPR151 ag 0, FBW7 act 0 and MITF inh 5.
Screening O=C(O)/C=C/C(=O)Nc1ccc(SC(F)F)cc1 returned TEAD-YAP block 1, GPR151 ag -1, FBW7 act 0, MITF inh 56*, MITF inh conf 0 and AlphaScreen intf2 -10.
Screening COC(=O)C1=CNC=C(C(=O)OC)C1c1ccc(O)cc1 returned TEAD-YAP block -7, GPR151 ag 0, FBW7 act 0 and MITF inh 6.
Screening CC(=O)Nc1ccc(CN(CCN(C)C)Cc2ccccc2)cc1 returned TEAD-YAP block 2, GPR151 ag 0, FBW7 act 0, MITF inh 59*, MITF inh conf -3 and AlphaScreen intf2 0.
CCOc1ccc(C(=O)Nc2ccc(N3CCN(C(C)=O)CC3)cc2)cc1Br was read as TEAD-YAP block 7, GPR151 ag 2, FBW7 act -1 and MITF inh -1.
O=C(c1ccc(F)cc1)N1CCN(Cc2ccc3ccccc3c2)CC1 was read as TEAD-YAP block 15, GPR151 ag 3, FBW7 act 1, MITF inh 58*, MITF inh conf -8 and AlphaScreen intf2 -6.
CCNS(=O)(=O)c1ccc(Cl)c(Cl)c1 was read as TEAD-YAP block 4, GPR151 ag 0, FBW7 act 0, MITF inh 56*, MITF inh conf -2 and AlphaScreen intf2 5.
COc1cccc(OC)c1C(=O)N1CCN(Cc2ccccc2[N+](=O)[O-])CC1 was read as TEAD-YAP block -8, GPR151 ag 0, FBW7 act 0, MITF inh 56*, MITF inh conf -1 and AlphaScreen intf2 -6.
Screening CC1=C(C(=O)OC2CCCCC2)C(c2ccc(OCc3ccccc3)cc2)NC(=O)N1 (configuration not stated) returned TEAD-YAP block 3, GPR151 ag -1, FBW7 act 0, MITF inh 55*, MITF inh conf 3 and AlphaScreen intf2 11.
Screening O=[N+]([O-])/C(C(Cl)=C(Cl)Cl)=C1/Nc2ccccc2O1 returned TEAD-YAP block 1, GPR151 ag 1, FBW7 act 0 and MITF inh 11.
`CN(C(=O)Cc1nc(N)n[nH]1)C1(C(=O)Nc2ccccc2)CCCCC1` gave TEAD-YAP block -4, GPR151 ag -1, FBW7 act -1, MITF inh 64*, MITF inh conf 92* and AlphaScreen intf2 101*.
`Cc1cc(C)n(CCNC2CCN(c3ccc(C(=O)NC(C)c4ccccc4)cc3)CC2)n1` (configuration not stated) gave TEAD-YAP block 11, GPR151 ag -2, FBW7 act 0, MITF inh 91*, MITF inh conf 0 and AlphaScreen intf2 -2.
`CC1(C)CC(=O)C=C(NNC(=O)C23CC4CC(CC(C4)C2)C3)C1` gave TEAD-YAP block -9, GPR151 ag 1, FBW7 act 0 and MITF inh 11.
For CCOC(=O)c1cnc2ccc(OCC)cc2c1Nc1ccc(C(=O)O)cc1 the results were TEAD-YAP block 3, GPR151 ag -1, FBW7 act 0 and MITF inh 13.
`O=C1CCCCC1CNc1cccc(C(F)(F)F)c1` (configuration not stated) gave TEAD-YAP block 4, GPR151 ag -1, FBW7 act 0, MITF inh 74*, MITF inh conf 4 and AlphaScreen intf2 18.
Screening COC(=O)CSC1=C(C#N)C(c2ccccc2C)CC(=O)N1 (configuration not stated) returned TEAD-YAP block 7, GPR151 ag -1, FBW7 act 0 and MITF inh -9.
O=C(/C=C/c1ccco1)Nc1cccc(NC(=O)/C=C/c2ccco2)n1 was read as TEAD-YAP block -48, GPR151 ag -1, FBW7 act 0, MITF inh 82*, MITF inh conf 49*, AS interf DR >6.7 and AlphaScreen intf2 1.

Screening data deposited in PubChem by The Scripps Research Institute Molecular Screening Center.
